Reference: PubChem BioAssay (NCATS)
Inconclusive results are not listed. Where a call stands in place of a potency, no number is given. Active and inactive are the calls of the source. The call rests on the fitted dose curve; in most records, active means well fitted inhibition curve with a large enough effect; inconclusive means small, poorly fitted or top-dose-only effect; inactive means flat fitted curve, though single readings scatter.

Assay: P-glycoprotein substrates identified in KB-8-5-11 adenocarcinoma cell line, qHTS therapeutic library screen (AID 1346987); further: nearly all actives have a fitted effect of over 65% in size
Conditions: KB-8-5-11 (P-gp overexpressing) viability, CellTiter-Glo, 72 h; series mostly up to 44.5 µM
Outline: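 KB-8-5-11: colchicine-selected sub-line of KB-3-1 over-expressing P-gp; assay medium lacked colchicine. 72 h drug exposure at 37 degree C, CellTiter-Glo.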

Row | Compound | Potency | outcome | activity change, negative = cytotoxicity
1 | COC(=O)C1=COC(O[C@@H]2O[C@H](CO)[C@@H](O)[C@H](O)[C@H]2O)C2C(C)C(=O)CC12 (stereo not given in full) | inactive |  | 
2 | Cc1ccc(-c2c(-c3nn(C)c4ncnc(N5CC[C@H](N6CCCCC6)C5)c34)cnn2C)cc1 | inactive |  | 
3 | CC1(C)CC=C(C#Cc2ccccc2)c2cc(/C=C/c3ccc(C(=O)O)cc3)ccc21 | inactive |  | 
4 | COc1cc(C[C@@]2(O)CO[C@@H](c3ccc(O[C@@H]4O[C@H](CO)[C@@H](O)[C@H](O)[C@H]4O)c(OC)c3)[C@H]2CO)ccc1O | inactive |  | 
5 | C=C(C)[C@@]1(O)C[C@@]2(C)C(=CC1=O)CC[C@@H](O)[C@@H]2C | inactive |  | 
6 | Cc1cc(Cn2cnc3c2CC(C(=O)O)N(C(=O)C(c2ccccc2)c2ccccc2)C3)ccc1N(C)C (stereo not given) | inactive |  | 
7 | CC(=O)O[C@@H]1C[C@@H](C)[C@](O)(CCC2=CC(=O)OC2)[C@@]2(C)CCCC(C)(C)C12 (stereo not given in full) | inactive |  | 
8 | C[C@@H]1O[C@@H](O[C@H]2[C@@H]3C=CO[C@@H](O[C@@H]4O[C@H](CO)[C@@H](O)[C@H](O)[C@H]4O)[C@@H]3[C@@]3(CO)O[C@@H]23)[C@H](O)[C@H](O)[C@H]1OC(=O)/C=C/c1ccc(O)cc1 | inactive |  | 
9 | C/C(CO)=C1/CCC23COC(C2)C(O)(C(=O)O)CCC13 (stereo not given) | inactive |  | 
10 | CNc1nc(C)nc(N[C@H]2CCC[C@@H](C(=O)NCc3ccc(C#N)cc3C(F)(F)F)C2)n1 | inactive |  | 
11 | O=C(/C=C/c1ccc(O)cc1)O[C@H]1[C@H](OC2CCCCC2O)O[C@H](CO)[C@@H](O)[C@@H]1O (stereo not given in full) | inactive |  | 
12 | CC1(C)CC[C@]2(C(=O)O[C@@H]3O[C@H](CO)[C@@H](O)[C@H](O)[C@H]3O)CC[C@]3(C)C(=CCC4[C@@]5(C)C[C@H](O)[C@H](O[C@@H]6OC[C@@H](O)[C@H](O)[C@H]6O)[C@@](C)(CO)C5CC[C@]43C)C2C1 (stereo not given in full) |  | inactive [at 9.29 µM] | 
13 | O=C(/C=C/c1ccc(O)cc1)OCC1OC(O)C(OC2OC(CO)C(O)C(O)C2O)C(O)C1O (stereo not given) | inactive |  | 
14 | CC1(C(=O)O)CCCC2(C)C3CCC4CC3(CCC12)CC4(O)CO (stereo not given) | inactive |  | 
15 | C[C@@H]1C(=O)O[C@H]2[C@H]1CC[C@@]1(C)C(=O)C=C[C@@](C)(O)[C@H]21 | inactive |  | 
16 | C=CC(C)(CC/C=C(\C)C(=O)OC)OC1OC(COC(=O)CC(C)(O)CC(=O)O)C(O)C(O)C1O (stereo not given) | inactive |  | 
17 | COc1cc(O)cc(C)c1C(=O)OC1C(CO)OC(n2ccc(=O)[nH]c2=O)C1OC(C)=O (stereo not given) | inactive |  | 
18 | COc1ccc(C(=O)NCc2cc(C(C)C)no2)cc1OC1CCN(C)CC1 | inactive |  | 
19 | CC1=CCC2C(C)(C)CCCC2(C)C1CC12OC1C(O)C(CO)=CC2O (stereo not given) | inactive |  | 
20 | COC(=O)/C=C/c1ccc(O[C@@H]2O[C@H](CO)[C@@H](O)[C@H](O)[C@H]2O)cc1 | inactive |  | 
21 | C=C(COC(=O)C(C)C)C1Oc2cc(C(C)=O)ccc2C1OC(=O)C(C)C (stereo not given) | inactive |  | 
22 | Cc1nc(-c2cccnc2)sc1C(=O)Nc1ccccc1-c1cn2c(CN3CCOCC3)csc2n1 | inactive |  | 
23 | COc1cc(/C=C/C(=O)O)ccc1O[C@@H]1O[C@H](CO)[C@@H](O)[C@H](O)[C@H]1O[C@@H]1OC[C@](O)(CO)[C@H]1O | inactive |  | 
24 | COc1cc(O)c2c(c1Cl)CC(C)OC2=O (stereo not given) | inactive |  | 
25 | CCCO[C@@H]1O[C@H](CO)[C@@H](O)[C@H](O)[C@H]1O[C@@H]1OC[C@@H](O)[C@H](O)[C@H]1O | inactive |  | 
26 | C=C(CCO)C(=O)OCC1OCC(OC(=O)C(=C)CCO[C@@H]2O[C@H](CO)[C@@H](O)[C@H](O)[C@H]2O)C(O)C1O (stereo not given in full) | inactive |  | 
27 | NC(=O)NCCCC(NC(=O)Cc1ccccc1)C(=O)O (stereo not given) | inactive |  | 
28 | CC1=C2CC(=O)C(C)CC/C=C(\C)CC2(O)OC1=O (stereo not given) | inactive |  | 
29 | C=C1CC[C@@]2(OC1)O[C@H]1CC3C4CC=C5C[C@@H](O[C@@H]6O[C@@H](C)[C@H](O)[C@@H](O)[C@H]6O)C[C@@H](O[C@@H]6O[C@H](C)[C@H](O)[C@H](O)[C@H]6O[C@@H]6O[C@@H](C)[C@H](O)[C@@H](O)[C@H]6O)[C@]5(C)C4CC[C@]3(C)[C@H]1[C@@H]2C (stereo not given in full) |  |  | 5.67% [at 9.29 µM] (inactive)
30 | C/C=C/C=C/C=C/C(=O)OC1C=C2C(O)OC(=O)[C@]2(O)[C@@]2(C)CCCC(C)(C)[C@H]12 (stereo not given in full) | inactive |  | 
